Source: PubChem BioAssay (Broad Institute)
F508del corr = CFTR F508del correction in bronchial cells | 350,000 tested, 0.36% active | AID 720511 | CFBE cells, YFP halide quenching; stimulated with forskolin plus potentiator P3; % fluorescence drop versus neutral controls | activity (quench increase), % at 7.58 µM;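 active means mean added fluorescence quench of at least 8% versus neutral control, with both replicates also reaching 8%; inconclusive means only one of the mean or replicate conditions met; inactive means mean below 8% and not both replicates reaching 8%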;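 further: cells transiently co-express mutant CFTR-F508del with the halide-sensitive YFP; corrector assay measuring rescue of mutant channel to the surface after 24 h compound exposure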
HIV Env fusion = inhibitors of HIV Env-mediated cell fusion | HeLa-JRFL Env/CEM21 cell fusion, luciferase | 360,000 tested, 1.1% active | inhibition, % at 12.3 µM;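 active means mean replicate inhibition score of at least 50 and every replicate individually at or above 50; inconclusive means only one of the two criteria met; inactive means mean below 50 and not all replicates reaching 50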;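 further: 0% = plate neutral controls and 100% = maraviroc near 300 nM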
EWS-Fli block = blocks EWS/Fli oncoprotein-driven transcription | A673 NR0B1-luciferase reporter, viability-normalised | inhibition, % at 12.6 µM | 350,000 tested, 0.67% active;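 active means mean inhibition of at least 50% after viability correction, with every replicate also passing that limit; inconclusive means mean reaches 50% but only one of two replicates passes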;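 further: firefly luciferase signal divided by Alamar Blue viability fluorescence both relative to DMSO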
PAX8 reporter = PAX8 transcriptional activity inhibition | RMG-I TPO-luciferase reporter, SteadyGlo, 24 h | inhibition, % at 12.6 µM | 360,000 tested, 1.2% active;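 active means mean replicate inhibition at least 60% with every replicate also reaching 60%; inconclusive means only one of the two criteria is met; inactive means mean below 60% and not all replicates reaching 60%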;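 further: luciferase light reporting Pax8 driven TPO promoter activity; plate controls were median of neutral control wells for no effect and mitoxantrone controls for full effect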
PGC1a acetyl inh = lowers PGC1a acetylation signal in U2OS cells. 350,000 tested, 0.17% active. AlphaScreen anti-acetyl-lysine; with virally co-expressed GCN5 acetyltransferase. inhibition, % at 15.6 µM;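 active means every replicate shows inhibition of at least 40%; inconclusive means mean inhibition at least 40% but some replicate below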;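 further: 0% = neutral control wells and 100% = positive control wells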
GSIS activator = GLuc luminescence reporter in INS-1E cells, primary screen for activators of glucose-dependent secretion of insulin | activation, % at 16.6 µM | INS-1E GLuc reporter insulin secretion, 2-3 h | 370,000 tested, 0.61% active;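 active means lowest replicate activation of at least 40%, so every replicate reaches that level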;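 further: 0% = median of neutral control wells and 100% = median of IBMX positive control wells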
* = called active by the depositor; [ ] = dose if it differs, or a comment. Compounds with a hit are over-represented: about 2.7% of the library has one in this group of screens.

`O=C1C(SCCO)=C(SCCO)C(=O)c2ccccc21` gave F508del corr 10*, HIV Env fusion -194, EWS-Fli block 64*, PAX8 reporter 114*, PGC1a acetyl inh 4 and GSIS activator 32.
`O=C(Nc1ccc(S(=O)(=O)NC2=NCCCCC2)cc1)c1ccccc1Cl` gave F508del corr 4, HIV Env fusion 8, EWS-Fli block 4, PAX8 reporter -31, PGC1a acetyl inh -2 and GSIS activator 3.
For C[C@@H]1CN([C@@H](C)CO)C(=O)c2cc(NC(=O)Cc3ccccc3)ccc2O[C@@H](C)CCCCO[C@@H]1CN(C)C(=O)Cc1ccccc1 the results were F508del corr -1, HIV Env fusion -4[16.7 µM], EWS-Fli block 1, PAX8 reporter -36, PGC1a acetyl inh 3 and GSIS activator -32.
O=C(Nc1cccc(F)c1)N[C@H]1CC[C@H](CCNS(=O)(=O)c2cccc(Cl)c2)O[C@@H]1CO was read as F508del corr -2, HIV Env fusion inconclusive, EWS-Fli block 22, PAX8 reporter -26, PGC1a acetyl inh 8 and GSIS activator -10.
For C[C@@H]1CN([C@@H](C)CO)S(=O)(=O)c2ccc(C#Cc3ccc(F)cc3)cc2O[C@H]1CN(C)C(=O)CN(C)C the results were F508del corr -8, HIV Env fusion 18[16.7 µM], EWS-Fli block 59*, PGC1a acetyl inh -20 and GSIS activator -3.
`COc1ccc(NC(=O)Nc2ccc3c(c2)C(=O)N([C@@H](C)CO)C[C@H](C)[C@@H](CN(C)Cc2ccc(C(F)(F)F)cc2)OCCCC[C@H](C)O3)cc1` gave F508del corr 0, HIV Env fusion 28[16.7 µM], EWS-Fli block 7, PAX8 reporter 48, PGC1a acetyl inh -3 and GSIS activator -9.
`COc1ccc(NC(C)=O)cc1NC(=O)C1CCCN1C(=O)c1cccs1` (stereo not given) gave F508del corr -9, HIV Env fusion 64*, EWS-Fli block -9, PAX8 reporter -9 and GSIS activator 0.
CCOC(=O)c1sc2ccccc2c1OC(=O)c1ccccc1OC was read as F508del corr 4, HIV Env fusion -13, EWS-Fli block 3, PAX8 reporter 60*, PGC1a acetyl inh 12 and GSIS activator -3.
Screening COc1cccc(-c2ccc([C@H]3[C@@H](CO)N(C(=O)c4ccccn4)[C@H]3C#N)cc2)c1 returned F508del corr 15*, HIV Env fusion -8[16.7 µM], EWS-Fli block -9, PAX8 reporter 83*, PGC1a acetyl inh -11 and GSIS activator 8.
c1ccc(-c2cn3c4c(sc3n2)CCCC4)cc1 was read as F508del corr 0, HIV Env fusion -172, EWS-Fli block 54*, PAX8 reporter 8, PGC1a acetyl inh 0 and GSIS activator 4.
For O=C(N/N=C\c1ccc(CNS(=O)(=O)c2ccccc2)o1)C(=O)Nc1ccc(F)cc1 the results were HIV Env fusion -15, EWS-Fli block 1, PAX8 reporter -7, PGC1a acetyl inh -5 and GSIS activator 16.
Screening CCCNC(=O)N[C@H]1CC[C@@H](CC(=O)N2CCN(C)CC2)O[C@H]1CO returned F508del corr 2, HIV Env fusion 7[16.7 µM], EWS-Fli block -3, PAX8 reporter -9, PGC1a acetyl inh 9 and GSIS activator 26.
Screening CCCNC(=O)N1C[C@@H](O)COC[C@H]2O[C@H](CC(=O)N3CCOCC3)CC[C@@H]21 returned F508del corr 2, EWS-Fli block -1, PAX8 reporter -17, PGC1a acetyl inh -5 and GSIS activator 9.
Screening C/C=C/c1ccc(C2[C@@H]3CN(Cc4cccc(OC)c4)C[C@H]2N3)cc1 (stereo not given in full) returned F508del corr -2, EWS-Fli block -9, PAX8 reporter 5, PGC1a acetyl inh -10 and GSIS activator -18.
Screening CCOc1ccc(CCNC(=O)Cn2cccc2C(=O)c2ccccc2)cc1OCC returned HIV Env fusion 3, PAX8 reporter -2 and GSIS activator 21.
`Cc1ccc(S(=O)(=O)Nc2ccccc2C(=O)NCc2cccnc2)cc1` gave F508del corr -2, HIV Env fusion 11, EWS-Fli block -8, PAX8 reporter 2, PGC1a acetyl inh 91* and GSIS activator 17.
`CC(C)CC#Cc1ccc2c(c1)O[C@@H](CN(C)C(=O)C1CCCCC1)[C@H](C)CN([C@@H](C)CO)S2(=O)=O` gave F508del corr 2, HIV Env fusion 57*[16.7 µM], EWS-Fli block 15, PGC1a acetyl inh 2 and GSIS activator 35.
`C[C@@H]1CN([C@@H](C)CO)C(=O)c2cc(NC(=O)Nc3ccc(C(F)(F)F)cc3)ccc2O[C@@H](C)CCCCO[C@H]1CN(C)Cc1ccc2c(c1)OCO2` gave F508del corr -3, HIV Env fusion 10[16.7 µM], EWS-Fli block -2, PAX8 reporter 83*, PGC1a acetyl inh -8 and GSIS activator -3.
